According to PubChem BioAssay AID641 (Vanderbilt High Throughput Screening Facility, 2007):
About 3,400 (5.9%) of roughly 58,000 compounds were called active. The full list was thinned out, with actives kept by preference. Values without a mark were called inactive.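 Rule for the calls: active = luminescence count or its row- and column-corrected plate score outside the 99.7% band of the plate's sample wells, on either side; inactive = the rest.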 Where a SMILES comes first, the peptide text is derived from it. The star is where a group is joined. Bz = O=C(c1ccccc1)*

molecular target: D(1A) dopamine receptor (Homo sapiens) (UniProt P21728); test: D1 CRE-luciferase signal change, two-sided – cell-based, HEK293 D1, dopamine EC30, D1 allosteric modulator project, primary screen (AID 641); conditions: dopamine EC30 potentiation, at 10 µM, actives deviate in either direction
Sequence (P21728 whole entry, looked up): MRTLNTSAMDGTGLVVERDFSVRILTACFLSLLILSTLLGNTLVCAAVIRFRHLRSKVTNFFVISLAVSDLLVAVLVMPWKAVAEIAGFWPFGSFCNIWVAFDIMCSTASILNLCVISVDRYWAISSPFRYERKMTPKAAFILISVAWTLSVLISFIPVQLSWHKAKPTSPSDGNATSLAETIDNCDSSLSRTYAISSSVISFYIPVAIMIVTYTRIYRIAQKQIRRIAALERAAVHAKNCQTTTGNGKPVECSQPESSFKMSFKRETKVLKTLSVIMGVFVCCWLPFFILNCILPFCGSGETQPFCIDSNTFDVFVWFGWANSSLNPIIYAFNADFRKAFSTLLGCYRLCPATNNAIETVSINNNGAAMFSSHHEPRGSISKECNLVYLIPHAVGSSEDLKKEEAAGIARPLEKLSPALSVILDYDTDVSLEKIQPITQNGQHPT

Row | Structure (SMILES) | B-score
1 | CC1(C)CC(=O)C(C=NCCC2=CCCCC2)=C(O)C1 | 1.52
2 | COc1cccc(N2C(=O)C3CCCN3C2c2ccc(F)cc2)c1 (stereo not drawn) | 0.0389
3 | CCOc1cc(C(=O)N2CCc3cc(OC)c(OC)cc3C2)ccc1OC(F)F | 15.1 (active)
4 | COC(=O)c1ccc(NC(=O)CN(c2ccc(C)cc2)S(=O)(=O)c2c(C)n[nH]c2C)cc1 | -1.32
5 | CCn1cc(C(=O)NCc2ccc3c(c2)OCO3)c2cc(OC)c(OC)cc2c1=O | 0.436
6 | CN(C)Cc1c(O)ccc2occ(C(O)c3ccccc3)c12 (stereo not drawn) | 0
7 | CCCSc1nc2c(c(=O)n(C)c(=O)n2C)n1Cc1ccc(C)cc1 | 1.94
8 | CC1CCCN(Cc2nc3c(c(=O)n(C)c(=O)n3C)n2Cc2cccc3ccccc23)C1 (stereo not drawn) | -0.313
9 | Cc1cccc(-n2nc3c(c2NC(=O)c2ccc(Br)o2)CSC3)c1C | 0.109
10 | COc1ccc(-c2nc(-c3ccccc3)no2)c(OC)c1 | -4.54 (active)
11 | CC1Oc2ccccc2N(Cc2cccnc2)C1=O (stereo not drawn) | 6.15 (active)
12 | CC(C)C(=O)Nc1c(C(=O)c2ccc(F)cc2)oc2ccccc12 | 1.66
13 | Cc1noc(NS(=O)(=O)c2ccc(NC(=O)C34CCC(CC3)C4)cc2)c1C | -0.488
14 | CNC(=O)C1CC(=O)N(Cc2ccc3c(c2)OCO3)C(=Nc2ccc(F)cc2)S1 (stereo not drawn) | -4.24 (active)
15 | CCOc1ccc2[nH]c(=O)c(C(c3nnnn3CCOC)N3CCOCC3)cc2c1 (stereo not drawn) | 10.2 (active)
16 | CCOc1ccc(Cn2nnc(C(=O)NCc3ccccc3)c2N)cc1 | 0.835
17 | COc1ccc(CCn2nnnc2C(c2ccccc2)N2CCN(C)CC2)cc1OC (stereo not drawn) | 0.116
18 | CCN(CC)C(=O)C1CCC(C)(C(=O)O)C1(C)C (stereo not drawn) | -0.39
19 | N#Cc1c2c(c(N3CCN(CCO)CC3)n3c1nc1ccccc13)CCCC2 | 4.34 (active)
20 | CCSc1nc(C)nc2c1oc1ccccc12 | 10.5 (active)
21 | Cc1ccc(S(=O)(=O)Nc2ccccc2CNc2c(C)n(C)n(-c3ccccc3)c2=O)cc1 | 1.04
22 | CCOCC(=O)Nc1sc2c(c1C(=O)OCC)CCCC2 | -0.0785
23 | COc1ccc(CC(=O)Nc2ccc(-c3nnc(-c4ccccc4)o3)cc2)cc1 | 0.0608
24 | Oc1ccc(Cl)cc1/C=N/c1nc2ccccc2[nH]1 | 1.49
25 | CNC(=O)CN1C(=O)c2ccccc2S1(=O)=O | 0.686

Row | Structure (SMILES) | B-score
26 | COc1cc(-c2nn3c(-c4cccc(C)c4)nnc3s2)cc(OC)c1OC | 5.22 (active)
27 | O=C(CSc1nnc(-c2cccs2)n1Cc1ccco1)c1ccc2c(c1)OCO2 | -1.01
28 | COc1ccc(-n2nnc3c(=O)n(CC(=O)N4CCC(Cc5ccccc5)CC4)cnc32)cc1 | -0.0249
29 | CCOc1cc(CN2CCN(C(=O)CC(C)C)CC2)ccc1OC | 0.0601
30 | Fc1c(F)c(C(F)(F)F)c(F)c(F)c1N1CCN(c2ccc3nnc(C(F)(F)F)n3n2)CC1 | 0.11
31 | COc1ccc(CCNC(=O)c2cc(-c3ccc4c(c3)OCO4)on2)cc1OC | 0.448
32 | COC(=O)c1c(NC(=O)CSc2nc3c(c(=O)n(C)c(=O)n3C)n2C(C)C)sc(C)c1C | 3.35
33 | CCOC(=O)c1ccc(Nc2cc(C)nc3nc(C)nn23)cc1 | 0.18
34 | COc1ccc(C2SCCN2S(=O)(=O)c2ccccc2)cc1OC (stereo not drawn) | 0.2
35 | c1csc(-c2nc(-c3ccncc3)no2)c1 | 2.02
36 | COc1ccc(CCNC(=O)C2CCCN(Cc3nc(-c4cccc(Cl)c4)oc3C)C2)cc1OC (stereo not drawn) | 0.204
37 | CC(C)CNS(=O)(=O)c1ccc(OCC(=O)Nc2ccc3c(c2)OCO3)c(Cl)c1 | 0.525
38 | COc1ccccc1N1CC(O)=C(c2nc3ccccc3s2)C1=N | -0.346
39 | CCCOC(=O)Nc1sc2c(c1C(=O)OCC)CCC2 | -0.0171
40 | Cc1nn(-c2ccccc2)c2c1C(=O)NC(=O)C(C)(C)C2 | 20.5 (active)
41 | COc1ccc(N2CCN(CCNC(=O)CCN3C(=O)COc4ccccc43)CC2)cc1 | -0.0397
42 | CC(C)OCCCNc1ncnc2c1[nH]c1ccc(F)cc12 | -3.37 (active)
43 | COCCOC(=O)C1=C(C)NC(=O)NC1c1ccc(Cl)cc1 (stereo not drawn) | -0.276
44 | O=C(CN1CCN(c2nc(-c3ccccc3)cs2)CC1)NCc1ccc2c(c1)OCO2 | -0.0459
45 | CC(C)c1nc(-c2ccccn2)no1 | -0.397
46 | CCCCn1c(SCC(=O)NCC2CCCO2)nc2ccc(N3CCOCC3)cc2c1=O (stereo not drawn) | 0.249
47 | O=S(N1CCCCCC1)C12CC3CC(CC(C3)C1)C2 (stereo not drawn) | -1.48
48 | CC(=O)Nc1cccc(Oc2cc(C#N)c(C#N)cc2N2CCOCC2)c1 | 10.6 (active)
49 | CC(C)(C)NC(=O)c1cc(NC(=O)c2ccco2)cc(NC(=O)c2ccco2)c1 | -0.752
50 | CCn1nc(C(=O)OCC(=O)N2c3ccccc3CC2C)c2ccccc2c1=O (stereo not drawn) | 4.38 (active)

Row | Structure (SMILES) | B-score
51 | CN(c1nc2ccccc2n2c(-c3ccco3)nnc12)S(=O)(=O)c1ccccc1 | 1.04
52 | CCN(CC)S(=O)(=O)c1cccc(C(=O)Nc2cc(C)nn2-c2nc(C)cc(C)n2)c1 | 0.0356
53 | Cn1c(/C(C#N)=C2/CCCCCN2)nc2ccccc21 | 11.4 (active)
54 | Cc1cc(=O)n2nc(N3CCCC3C(=O)NCCCN3CC(C)CC(C)C3)sc2n1 (stereo not drawn) | -0.000281
55 | COc1ccc(N2CCN(CCNC(=O)c3nnc(Cc4c(F)cccc4Cl)o3)CC2)cc1 | -1.8
56 | COCCNc1nc(-n2nc(C)cc2C)nc2sc3c(c12)CCCC3 | 0.116
57 | COCCNC(=O)C(c1ccc(C)o1)N(Cc1ccccc1)C(=O)Cn1nnc2ccccc21 (stereo not drawn) | 0.0616
58 | Cc1cc(C(=O)O)c(S(C)(=O)=O)s1 | 0.833
59 | CN(Cc1ccccc1)c1nc2c(c(=O)[nH]c(=O)n2C)n1CCSc1nc2ccccc2[nH]1 | 1.93
60 | CN1C(=O)c2ccc(NC(=O)c3c(F)c(F)c(F)c(F)c3F)cc2C1=O | 0.371
61 | Nc1ccc(-c2nnc(-c3ccc(-c4ccccc4)cc3)o2)cc1 | -0.481
62 | O=C(Nc1cccnc1)c1ccc2c(c1)OCO2 | -0.0115
63 | O=C(C1CCCO1)N(Cc1ccccc1)c1ccccc1 (stereo not drawn) | 0.947
64 | CC(C)(C)Oc1ncc(Br)c(OC(C)(C)C)n1 | 0.0357
65 | CCOc1ccc(-c2nnn(CC(=O)N3CCN(c4ccc(OC)cc4)CC3)n2)cc1OCC | 3.84 (active)
66 | CCCC(=O)N=c1sc2cccc(F)c2n1C | 0.69
67 | c1ccc2c(NCC3CCCO3)nc(-c3ccncc3)nc2c1 (stereo not drawn) | 6.75 (active)
68 | Cc1occc1C(=O)Nc1nnc(C2CCCCC2)s1 | 0.299
69 | Oc1c(C(c2cccs2)N2CCN(c3ccc(F)cc3)CC2)sc2ncnn12 (stereo not drawn) | -1.14
70 | COCCN1Cc2cccc(C(=O)Nc3ccccc3OC)c2C1=O | 0.446
71 | O=C(C1CCC1)N1CCc2cc(S(=O)(=O)NCc3cccnc3)ccc21 | 4.59 (active)
72 | Cc1cc(C(=O)N2CCN(c3ccccn3)CC2)c(C)o1 | -0.0773
73 | Cc1nc2sc(C(c3ccco3)N3CCOCC3)c(O)n2n1 (stereo not drawn) | 0.108
74 | COc1ccc(OC)c(Nc2nc(-c3ccc(O)c(O)c3)cs2)c1 | -0.798
75 | O=C1CCCC2=C1C(c1cccs1)n1nc(SCc3ccccc3)nc1N2 (stereo not drawn) | 0.252

Row | Structure (SMILES) | B-score
76 | CCOC(=O)C1CCCN(C(=O)CN(c2ccc(OC)cc2)S(=O)(=O)c2c(C)noc2C)C1 (stereo not drawn) | 0.03
77 | O=C(NC(Cc1ccccc1)C(=O)N1CCCC1C(=O)O)c1ccccc1 (stereo not drawn) (Bz-Phe-Pro-OH; configuration not given here) | 0.682
78 | O=C(Oc1ccc(-c2nc(-c3ccccn3)no2)cc1)c1ccccc1 | -2.61 (active)
79 | c1ccc(CSc2nnc(-c3ccco3)c(-c3ccco3)n2)cc1 | 0.706
80 | CCOC(=O)c1ccc(N2C(=O)CC(N3CCC(C(=O)OCC)CC3)C2=O)cc1 (stereo not drawn) | -0.257
81 | Cc1ccc2c(c1)N(CCCC(=O)NCc1cccnc1)C(=O)CO2 | -0.742
82 | COc1ccc(N2C(=O)C3CCCN3C2c2cc(OC)c(OC)cc2OC)cc1 (stereo not drawn) | 0.17
83 | COc1ccc(OC)c(N=Cc2c(O)[nH]c3ccccc23)c1 | 1.65
84 | c1nc(COc2nsnc2N2CCOCC2)cs1 | 1.59
85 | Cc1ccc(C(c2nnnn2CS(=O)(=O)c2ccc(C)cc2)N2CCC(C(N)=O)CC2)cc1 (stereo not drawn) | 0.737
86 | COc1ccc(C(=O)Nc2ccc3c(c2)OCO3)cc1OC | 1.31
87 | C#CCNc1nc(C(C)C)nc2c1nnn2Cc1ccccc1F | 8.02 (active)
88 | CN(C)Cc1c(C#N)c2ccccc2n1C | -1.12
89 | CC(=O)Nc1ccc(S(=O)(=O)N2CCSCC2)cc1 | -0.0119
90 | O=S(=O)(c1cccs1)N1CCc2ccccc2C1 | 7.95 (active)
91 | COC(=O)c1ccc(NC(=O)c2ccco2)cc1 | -1.96
92 | CCC1CCCCN1C(=O)Nc1cccc(NC(=O)N2CCCCC2CC)c1 (stereo not drawn) | 0.11
93 | CCn1ncc(C2=NOC(C(=O)Nc3ccccc3C(=O)OC)C2)c1C (stereo not drawn) | 13.2 (active)
94 | Cc1ccccc1CSCC(=O)NC(=O)NC(C)(C)C | 0.485
95 | CC1(C)CC(=O)C=C(NCCCNC2CCCCC2)C1 | -0.045
96 | Cc1ccccc1C(=O)Nc1cccc(-c2nnc(SCC(=O)O)n2C)c1 | -0.574
97 | N#CC1=C(N)OC2=C(C(=O)CCC2)C1C1CC=CCC1 (stereo not drawn) | -0.19
98 | O=C(c1cccs1)N(C(=O)c1cccs1)c1ccccn1 | -0.339
